Nrf2 block = blocks Nrf2 signaling. A549 ARE-Fluc reporter, luciferase luminescence, 18-24 h. Potency, µM (series often up to 46 µM), actives largely listed as inhibitors. 2.1% of 360,000 active. AID 504444; further: nearly all actives have a fitted effect of over 60% in size
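Two sequential reads on A549 ARE_Fluc cells exposed to compound for 18-24 h: a CellTiter-Fluor fluorescence read for viability, then a luciferase luminescence read for Nrf2/ARE activity.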
A549 viability = counter-screen for Nrf2 inhibitors: cytotoxicity in A549 cells; A549 ARE-Fluc cells, CellTiter-Fluor viability, 18-24 h; Potency, µM (doses to about 46 µM), hits mostly inhibitors; 0.16% of 390,000 active
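A549 ARE-Fluc cells in 5% FBS OPTI-MEM, 5000 cells/well, rested 2 h then exposed to compounds in concentration-response for 18-24 h at 37 °C. Viability by CellTiter-Fluor fluorescence (Ex 405/Em 525) after 30 min; luciferase luminescence (BugLite, 15 min, RT) read afterwards.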
ATXN2 expr inh = inhibitors of ATXN2 expression. HEK-293 ATXN2-luciferase reporter, luminescence, 24 h. Potency, µM (highest dose often 57 µM), actives largely listed as inhibitors. 0.72% of 360,000 active; further: nearly all actives have a fitted effect of over 55% in size
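ATXN2-luciferase reporter cells (luciferase flanked by upstream and downstream ATXN2 gene portions) were treated 24 h at 37 °C with compounds at up to 57 uM. SteadyGlo luminescence gave expression; GF-AFC fluorescence gave viability.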
ATXN viability = cell viability loss in ATXN counter-screen; S2 cells (HEK-293 line with an ATXN2-luciferase reporter) viability, CellTiter-Fluor protease fluorescence, 24 h; Potency, µM (series often up to 56.7 µM), actives largely listed as cytotoxic; 0.49% of 400,000 active; further: nearly all actives have a fitted effect of over 40% in size
Nrf2 ARE act = Nrf2 pathway activation | AID 624171 | AREc32 ARE-luciferase reporter (MCF7-derived line), luminescence, 24 h | Potency, µM (top dose mostly 46.1 µM), actives largely listed as activators | 0.31% of 410,000 active; further: nearly all actives have a fitted effect of over 65% in size
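Cells of the AREc32 ARE-luciferase line are plated in OPTI-MEM containing 5% FBS and left overnight at 37 deg C. Compounds are pinned in, incubation continues 24 hr, and firefly luciferase signal is then measured.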
Hits are given with their value; [ ] = dose if it differs, or a comment. Only some compounds are listed: those with a hit (about 2.9% of all), similar ones and a draw of the others. The call rests on the fitted dose curve; in most records, active means well fitted curve in the direction sought with a large enough effect; inconclusive means small, poorly fitted or top-dose-only effect, or another doubt; inactive means no such curve, though single readings can be large; an effect the other way counts as inactive or inconclusive.

What do the screens show for `COc1c(Cl)cc(Cl)cc1C(=O)Nc1ccc(NC(=O)c2cccs2)cc1`?
Nrf2 block: 10µM; A549 viability: inactive; ATXN2 expr inh: inconclusive; ATXN viability: inconclusive; Nrf2 ARE act: inactive

What do the screens show for `CC(Oc1cccc(Cl)c1)C(=O)Nc1ccccc1C(=O)N1CCCCC1` (stereo unspecified)?
Nrf2 block: inactive; A549 viability: inactive; ATXN2 expr inh: inactive; ATXN viability: inactive; Nrf2 ARE act: inactive

How did Cn1nccc1C(=O)Nc1ccc(Cl)cc1 do in these assays?
Nrf2 block: inactive; A549 viability: inactive; ATXN2 expr inh: inactive; ATXN viability: inactive; Nrf2 ARE act: inactive

What do the screens show for `CN[C@H]1C[C@H]2c3[nH]c4ccc(-c5ccc(OC)cc5)cc4c3CCN2C(=O)[C@H]1[C@H](C)O`?
ATXN2 expr inh: 18µM; ATXN viability: inconclusive; Nrf2 ARE act: inactive

Results for Cn1nc(C(=O)NCc2ccc(F)cc2)c2c1-c1ccccc1S(=O)(=O)C2 ?
Nrf2 block: 10.3µM; A549 viability: inactive; ATXN2 expr inh: inactive; ATXN viability: inactive; Nrf2 ARE act: inactive

How did O=C(Nc1ccc(Cc2ccncc2)cc1)c1ccc(S(=O)(=O)N2CCOCC2)cc1 do in these assays?
Nrf2 block: 9.2µM; A549 viability: inactive; ATXN2 expr inh: inactive; ATXN viability: inactive; Nrf2 ARE act: inactive

What do the screens show for `CCOC(=O)c1cc2c(=O)n3ccccc3nc2n(Cc2ccco2)c1=NC(=O)c1ccc(OCC)cc1`?
Nrf2 block: inactive[9.27 µM]; A549 viability: inactive; ATXN2 expr inh: inactive; ATXN viability: inactive; Nrf2 ARE act: inactive

Results for CC[C@H](CO)Nc1nc(NCc2ccccc2)c2ncn(C(C)C)c2n1 ?
ATXN2 expr inh: 24.3µM

What do the screens show for `O=c1cc(-c2ccccc2Cl)oc2cc(O)cc(O)c12`?
Nrf2 block: inactive; A549 viability: inactive; ATXN2 expr inh: inactive; ATXN viability: inactive; Nrf2 ARE act: inactive

Results for CCCOc1cccc(-c2cc(-c3n[nH]c(=S)n3CC)c3ccccc3n2)c1 ?
Nrf2 block: 13µM; A549 viability: inconclusive; ATXN2 expr inh: inactive; ATXN viability: inactive; Nrf2 ARE act: inactive

How did COc1ccc(CC(NC(C)=O)C(=O)NC2CCN(C(=O)C3CCCCC3)CC2)c(OC)c1 (stereo unspecified) do in these assays?
Nrf2 block: inactive; A549 viability: inactive; ATXN2 expr inh: inactive; ATXN viability: inactive; Nrf2 ARE act: inactive

Results for COc1ccc(O)c(C(=O)C2c3ccccc3C(=O)N2c2ccc(C)cc2)c1 (stereo unspecified) ?
Nrf2 block: inconclusive; A549 viability: inactive; ATXN2 expr inh: inactive; ATXN viability: inactive; Nrf2 ARE act: inactive

Results for CC(=O)CSc1nnc(-c2ccc3c(c2)OCO3)o1 ?
Nrf2 block: inactive; A549 viability: inactive; ATXN2 expr inh: inactive; ATXN viability: inactive; Nrf2 ARE act: inactive

Results for COc1cccc(CNC(=O)C2CCCN(S(=O)(=O)N(C)c3ccc(F)cc3)C2)c1OC (stereo unspecified) ?
Nrf2 block: 25.9µM; A549 viability: inactive; Nrf2 ARE act: inactive

Results for CC1CCN(Cc2c(C(=O)N/N=C/c3cc(Cl)ccc3O)nnn2-c2nonc2N)CC1 ?
Nrf2 block: inactive; A549 viability: inactive; ATXN2 expr inh: 2.2µM; ATXN viability: inactive; Nrf2 ARE act: inactive

How did CCOc1cc(C(N)=O)cc(Br)c1OC do in these assays?
Nrf2 block: inconclusive; A549 viability: inactive; ATXN2 expr inh: inactive; ATXN viability: inactive; Nrf2 ARE act: inactive

How did Cn1cc(/C=C/c2cc[n+](C)cc2)c2cc(Cl)ccc21 do in these assays?
Nrf2 block: 10µM; A549 viability: inconclusive; ATXN2 expr inh: inconclusive; ATXN viability: inactive; Nrf2 ARE act: inactive

What do the screens show for `CCCCCn1c(=O)[nH]c2cc(C(=O)NCc3ccc4c(c3)OCO4)ccc2c1=O`?
Nrf2 block: inactive; A549 viability: inactive; ATXN2 expr inh: inactive; ATXN viability: inactive; Nrf2 ARE act: inactive

How did Cn1c(N)c(C(=O)COC(=O)C2(c3ccc(F)cc3)CCCC2)c(=O)n(C)c1=O do in these assays?
Nrf2 block: inconclusive; A549 viability: inactive; ATXN2 expr inh: inactive; ATXN viability: inactive; Nrf2 ARE act: inactive

Results for CCOC(=O)Cc1ccc(NC(=O)c2ccc(C(C)(C)C)cc2)cc1 ?
Nrf2 block: 2.59µM; A549 viability: inconclusive; ATXN2 expr inh: 2.82µM; ATXN viability: inconclusive; Nrf2 ARE act: inactive

What do the screens show for `CN1CCCC(OC(=O)CCCC(=O)OC2CCCN(C)C2)C1` (stereo unspecified)?
Nrf2 block: inactive; A549 viability: inactive; ATXN2 expr inh: inactive; ATXN viability: inconclusive; Nrf2 ARE act: inactive

Results for CC(=O)Nc1ccc(S(=O)(=O)N(C)CC(=O)NC2CCCC(C)C2C)cc1 (stereo unspecified) ?
Nrf2 block: inactive; A549 viability: inactive; ATXN2 expr inh: inactive; ATXN viability: inactive; Nrf2 ARE act: inactive

How did Cc1[nH]n2c(=O)cc(-c3ccccc3Cl)nc2c1-c1ccccc1 do in these assays?
Nrf2 block: 18µM; A549 viability: inactive; ATXN2 expr inh: inactive; ATXN viability: inactive; Nrf2 ARE act: inactive

Results for CCn1c(SCC(=O)N/N=C/c2c[nH]c3ccccc23)nnc1-c1ccc(C(C)(C)C)cc1 ?
Nrf2 block: 16µM; A549 viability: inconclusive; ATXN2 expr inh: inactive; ATXN viability: inactive; Nrf2 ARE act: inactive

What do the screens show for `O=C(Nc1ccn(Cc2c(F)c(F)cc(F)c2F)n1)c1cccc(Cn2cc([N+](=O)[O-])cn2)c1`?
A549 viability: inactive; ATXN2 expr inh: inactive; ATXN viability: inactive; Nrf2 ARE act: inactive

What do the screens show for `CSc1ccccc1NC(=O)CSc1nnnn1-c1ccccc1SC`?
Nrf2 block: inactive; A549 viability: inactive; ATXN2 expr inh: inactive; ATXN viability: inactive; Nrf2 ARE act: inactive

How did COc1ccc(N2CCN(S(=O)(=O)c3c(C)n(C)c(=O)n(C)c3=O)CC2)cc1 do in these assays?
Nrf2 block: inactive; A549 viability: inactive; ATXN2 expr inh: inactive; ATXN viability: inactive; Nrf2 ARE act: inactive

Results for CCOc1c2ccc(C(=O)NCc3cc(C(F)(F)F)cc(C(F)(F)F)c3)cc2nn1CCOC ?
Nrf2 block: inconclusive; A549 viability: inactive; ATXN2 expr inh: inactive; ATXN viability: inactive; Nrf2 ARE act: inactive

How did Clc1ccccc1-c1nn2c(-c3ccncc3)nnc2s1 do in these assays?
Nrf2 block: 8.2µM; A549 viability: inactive; ATXN2 expr inh: inactive; ATXN viability: inactive; Nrf2 ARE act: inactive

Results for Cc1cc(N)n(-c2ccccn2)n1 ?
Nrf2 block: inconclusive; A549 viability: inactive; ATXN2 expr inh: inactive; ATXN viability: inactive; Nrf2 ARE act: inactive

How did O=C(c1cccc(C(F)(F)F)c1)N1CCOC12CCN(c1ncc(C(F)(F)F)cc1Cl)CC2 do in these assays?
Nrf2 block: 26µM; A549 viability: inactive; ATXN2 expr inh: inactive; ATXN viability: inactive; Nrf2 ARE act: inactive

How did Cc1cccc(OCC(=O)Nc2c(C(=O)N3CCN(c4ccccc4F)CC3)oc3ccccc23)c1 do in these assays?
Nrf2 block: 18.4µM; A549 viability: inconclusive; Nrf2 ARE act: inactive

Results for CNc1cncc(-c2ccc(CN(C)C)cc2)n1 ?
ATXN2 expr inh: inactive; ATXN viability: inactive; Nrf2 ARE act: inactive

What do the screens show for `O=C(CN1CCOCC1)NNC(=O)c1ccc([N+](=O)[O-])cc1`?
Nrf2 block: inactive; A549 viability: inactive; ATXN viability: inactive; Nrf2 ARE act: inactive
